A selection: hits, their analogues and other compounds. The true share with any hit is near 5.7%.
HT1080-NT tox: kills 2HG-producing HT-1080-NT fibrosarcoma cells | HT-1080-NT fibrosarcoma viability, CellTiter-Glo ATP luminescence, 48 h | Potency, µM (series often up to 46.1 µM), for inactives: top-dose activity, negative = less viability, most hits filed as cytotoxic | 360,000 compounds, 1.6% hits;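 also: NT is the 2HG producing partner of a matched IDH1 knockdown line; 0% = DMSO-treated cells and -100% = media-only wells without cells; nearly all actives have a fitted effect of over 55% in size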
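Toxicity toward the 2HG-producing NT line was scored as %Activity, normalised to DMSO and no-cell wells, from CellTiter-Glo luminescence after 48 hours' treatment.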
HT1080 IDH1KD tx: toxicity to HT-1080 IDH1 knockdown cells (counter line); HT-1080 IDH1 knockdown viability, ATP luminescence, 48 h; Potency, µM (highest dose often 46.1 µM), inactives show top-dose activity, negative = toxicity, most hits filed as cytotoxic; 360,000 compounds, 2% hits; AID 686971;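 also: 0% = DMSO wells and -100% = cell-free medium wells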
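Luminescent ATP read-out (CellTiter-Glo, 10 min at room temperature) after 48 h compound exposure at 37 °C gave viability of IDH1-knockdown HT-1080 cells. Activity was normalised to DMSO and cell-free wells, then fitted as concentration-response curves.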
KB-3-1 tox: KB-3-1 parental cell cytotoxicity | 400,000 compounds, 1.4% hits | AID 1347075 | Potency, µM (doses to about 46.1 µM), usual class: cytotoxic | KB-3-1 viability, CellTiter-Glo ATP luminescence, 72 h; also: nearly all actives have a fitted effect of over 60% in size
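Cells are dispensed, compounds pinned in, plates held at 37 °C for 72 h, then CellTiter-Glo is added and luminescence read after 10 minutes. Cell line: parental KB-3-1 in phenol-red-free DMEM, 10% FBS.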
KB-V1 cytotox: kills drug-selected multidrug resistant KB-V1 cells; KB-V1 MDR cells viability, CellTiter-Glo, 72 h; Potency, µM (titrated, usually from 46.1 µM), most hits filed as cytotoxic; 400,000 compounds, 3.4% hits; AID 1347076; also: nearly all actives have a fitted effect of over 60% in size
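Following 72 h at 37 degrees C with compound, KB-V1 cell viability was read by CellTiter-Glo luminescence, medium being phenol-red-free DMEM plus 10% FBS; concentration-response parameters came from normalized, curve-fitted qHTS data.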
The depositor's hits bear a star; i = inactive; ? = inconclusive; . = no result shown; ! = repeats disagree; [ ] = remark or other dose. Calls follow the shape of the dose curve; as a rule, active = well fitted curve in the direction sought with a large enough effect; inconclusive = small, poorly fitted or top-dose-only effect, or another doubt; inactive = no such curve, though single readings can be large; an effect the other way counts as inactive or inconclusive. Unless noted, % is scaled to controls: 0 for no effect and ±100 for the full control effect; potency is read from the fitted curve at half-maximal effect.

SMILES | HT1080-NT tox | HT1080 IDH1KD tx | KB-3-1 tox | KB-V1 cytotox
COc1cc(OC)c(NC(=O)CCCn2nc(C)c3sc4ccccc4c3c2=O)cc1Cl | . | . | i | i
CCOC(=O)N1CCC(NC(=O)CCc2c(C)nc3c(c(C)nn3C(C)(C)C)c2C)CC1 | ? | ? | ? | 3.66µM*
Cc1nn2c([nH]c(=O)c3ccccc32)c1C=O | 17.8µM* | ? | i | ?
CCCCCCN(C(=O)CCl)c1ccccc1 | 3.66µM* | ? | i | i
COc1ccc(S(=O)(=O)N2CCc3ccccc32)cc1NC(C)=O | 9.2µM* | ? | 23.1µM* | ?
CCOC(=O)c1c(SCCN2CCCC2)n(-c2ccccc2)c(=S)n(-c2ccccc2)c1=O | ? | 7.31µM* | i | i
Cc1ccc(S(=O)(=O)N2[C@H](CC(=O)c3ccc(Cl)c(Cl)c3)OC[C@@H]2C(C)C)cc1 | -11.5% | -10.9% | i | i
c1ccc2c(C(c3nnnn3-c3ccc4c(c3)OCCO4)N3CCCCC3)ccnc2c1 (stereo not drawn) | -18.9% | -13.3% | i | i
O=C(CSc1nnc(NC2CCCCC2)s1)Nc1ccc(N2CCOCC2)cc1 | 0.2% | -25.6% | i | 5.8µM*
CCOC(=O)c1ccc(NC(=O)CCn2c(=O)c3cccn3c3cccnc32)cc1 | . | . | i | i
CNC(=O)c1cnn2c(C)cc(C)nc12 | . | . | i | i
O=C(NCCCN1CCOCC1)c1ccc(Sc2cccc(Cl)c2)c([N+](=O)[O-])c1 | -8.0% | -5.2% | ? | 20.6µM*
CCOC(=O)C1CCN(C(c2cccc(F)c2)c2c(O)cc(C)n(Cc3ccco3)c2=O)CC1 (stereo not drawn) | . | . | i | i
O=C(NCc1cccc(Cl)c1)c1cccn1-c1nnc(N2CCCC2)s1 | . | . | i | i
COc1cccc(-c2cnc(NCc3ccccc3Cl)n2C)c1 | . | . | i | i
Cc1ccc(S(=O)(=O)N(CC(=O)NCCC2=CCCCC2)Cc2ccccc2)cc1 | ? | ? | ? | 18.4µM*
C=CCN(CC=C)C(=S)NC(=O)c1ccc(OC)cc1 | -1.8% | 6.2% | i | 16.4µM*
NCC12CC3CC(C1)CC(c1ccc(Br)cc1)(C3)C2 | ? | ? | ? | i
O=C(c1cccc(Cl)c1)N1CCC(c2nc3c(nnn3Cc3ccc(F)cc3F)c(=O)[nH]2)CC1 | . | . | i | i
CN(Cc1ccccc1)S(=O)(=O)c1ccc(Cl)c(C(=O)NCc2ccncc2)c1 | -5.6% | -9.3% | i | ?
CCOC(=O)CNC(=O)c1cc2c(=O)n(CC)c3ccccc3c2s1 | . | . | i | i
O=C(C[n+]1cccc(I)c1)c1ccc(F)cc1 | . | . | i | i
CCN(CC)C1Oc2cc3c(cc2C(c2cc(OC)c(OC)c(OC)c2)C1C)OCO3 (stereo not drawn) | 1.84µM* | 1.46µM* | 1.16µM* | ?
O=C(NCc1noc2ccccc12)Nc1ccc(F)cc1F | . | . | i | ?
C=CCn1c(SCC(=O)NC2CCCCC2)nnc1-c1ccc(OC)cc1 | 15.1% | 15.5% | i | 4.11µM*
SMILES | HT1080-NT tox | HT1080 IDH1KD tx | KB-3-1 tox | KB-V1 cytotox
O=C(CC1N=C2c3ccccc3N=C(SCc3ccc(Cl)cc3)N2C1=O)NCCc1ccccc1 (stereo not drawn) | . | . | ? | i
CCOC(=O)C(C)(C)Sc1ncnc2nc[nH]c12 | 4.6% | -0.6% | i | i
ICC[n+]1csc2ccccc21 | . | . | i | i
CCOc1ccsc1C(=O)OC | 2.7% | -4.2% | i | i
COc1ccc(CCNC(=O)c2c(O)nc3c(C)cccn3c2=O)cc1OC | . | . | i | 6.51µM*
CCCOc1ccc(/C=N/Nc2cc(N3CCOCC3)ncn2)c(O)c1 | ? | 3.66µM* | 11.6µM* | i
Cc1c(Cc2ccccc2)sc(/N=C/c2c(O)ccc3ccccc23)c1C(N)=O | ? | ? | i | ?
O=C(Nc1nc(-c2ccccc2)cs1)c1cccc([N+](=O)[O-])c1 | -8.8% | -13.5% | i | 23.1µM*
CC(C(=O)NC(=O)NC1CCCCC1)N1CCN(C(c2ccccc2)c2ccccc2)CC1 (stereo not drawn) | -1.5% | 6.1% | ? | 9.2µM*
Cc1cccc(NC(=O)c2cc(-c3ccccn3)nc3ccccc23)c1C | ? | -20.7% | ? | 10.3µM*
COc1ccc(-c2cc(C3CCN(C(=O)OC(C)(C)C)CC3)[nH]n2)cc1 | -6.9% | -10.2% | ? | 13µM*
O=C(N/C=N/OCc1cccc(C(F)(F)F)c1)N1OC[C@@H]2COc3ccc4ccccc4c3[C@@H]21 | -2.8% | -6.8% | ? | 16.4µM*
Cc1c(Cl)cccc1-n1ncc(C(=O)Nc2ccc(Br)cc2F)c1C1CCNCC1 | . | . | i | i
O=C(NC1CCCCCC1)C1CCC(CNS(=O)(=O)c2cccc3cccnc23)CC1 (stereo not drawn) | . | . | i | i
COc1cc(CC(=O)Oc2ccc3c(c2)OCO3)cc(OC)c1OC | 1.4% | 0.7% | i | i
CC(C)(C)NC(=O)[C@@H]1C[C@@H]2CCCC[C@@H]2CN1C[C@@H](O)[C@H](Cc1ccccc1)NC(=O)[C@H](CC(N)=O)NC(=O)c1ccc2ccccc2n1 | 20.6µM* | 23.1µM* | ? | i
O=C(Nc1ccccc1)c1ccccc1NS(=O)(=O)c1ccc(Cl)s1 | ? | ? | 5.17µM* | 4.11µM*
Cc1ccc(NC(=O)Cn2c(=O)n(-c3ccc(C)cc3)c(=O)c3ccc(C(=O)NCc4ccccc4Cl)cc32)cc1 | . | . | ? | i
O=S(=O)(c1ccc(NC(=S)Nc2ccc(OC(F)F)cc2)cc1)N1CCOCC1 | -5.5% | -3.0% | i | 23.1µM*
Cc1ccc(-c2nnc3ccc(SCC(=O)c4ccccc4)nn23)cc1 | . | . | i | i
C/C(CC(=O)Nc1ccc(C)c(Cl)c1)=N\NC(=O)Cc1ccccc1 | -1.1% | -5.7% | i | ?
O=C(COc1ccc(Cl)cc1)N1CCN(c2ccc([N+](=O)[O-])c(N3CCOCC3)c2)CC1 | -14.8% | -0.6% | i | 16.4µM*
CCOc1ccc(NS(=O)(=O)c2cc(NC(=O)c3cccc(C)c3)ccc2Cl)cc1 | ? | 25.9µM* | ? | i
Cc1ccccc1OCCOC(=O)c1c(-c2ccccc2)noc1C | 7.31µM* | 5.8µM* | 9.2µM* | ?
COc1ccc(CC2(CO)CCN(S(=O)(=O)c3c(C)nn(C)c3Cl)CC2)cc1 | 27.5% | 2.7% | i | i
Cc1ccccc1CCNC(=O)c1ccc(NC(=O)N2CC(C)Sc3ccccc32)cc1 (stereo not drawn) | . | . | i | i
Cc1cccc(Nc2nc(N)nc(CN3CCN(c4ccccc4F)CC3)n2)c1 | ? | -2.8% | i | 2.31µM*
COC(=O)c1sccc1NC(=O)c1c(C)c(-c2cccc(Cl)c2)nc2ccccc12 | 2.8% | -11.9% | i | 10.3µM*

Screening results from PubChem BioAssay.
